Hit rate of the full screen: of about 310,000 compounds, about 1,900 (0.61%) were called active. Roughly 8% stayed inconclusive and do not appear here. Calls follow the shape of the full dose curve; tested in A549 cells. Only a selection was taken, and actives are over-represented in it overall.
Assay: qHTS for Stage-Specific Inhibitors of Vaccinia Orthopoxvirus: mCherry Reporter Primary qHTS; also: nearly all actives have a fitted effect of over 35% in size
Settings: Vaccinia virus mCherry reporter infection, fluorescence; series mostly up to 36.5 µM; activity change, negative = inhibition: at the top concentration
In the case of `CN(C)S(=O)(=O)c1cccc(NC(=O)COC(=O)c2cc(=O)[nH]c(=O)[nH]2)c1`, the “outcome” value is reported as “inactive”. In the case of `CCN(CC)S(=O)(=O)c1cc(C(=O)Nc2cc(S(=O)(=O)N3CCOCC3)ccc2N2CCCC2)ccc1F`, the “outcome” value is reported as “inactive”. With `CN(Cc1ccccc1)c1ccc(/C=C/c2ccnc3ccccc23)cc1` the “activity change, negative = inhibition” value was -25.7% (inactive). With `COc1ccc(-c2nnc(SC(C)C#N)o2)cc1` (centres undefined) the Potency was 11.2 µM (active). With `Cc1cc(N/N=C\c2ccc(Br)cc2)nc(-n2nc(C)cc2C)n1` the Potency was 2.24 µM (active). In the case of `CSc1nc(-c2ccccc2)nc(C(Cl)Cl)n1`, the Potency is reported as 12.6 µM (active). With `COC(=O)C1=CN(Cc2ccc(OC)c(OC)c2)C=C(C(=O)OC)C1c1cccs1` the “activity change, negative = inhibition” value was -12.4% (inactive). In the case of `Cc1sc(NC(=O)C2=COCCO2)c(C#N)c1C`, the “activity change, negative = inhibition” value is reported as -10.3% (inactive). With `CCOC(=O)[C@]12CCCC=C1N(CCC1=CCCCC1)C(=O)[C@H](CC(=O)N1CCSCC1)C2` the “activity change, negative = inhibition” value was -9.06% (inactive). With `CCOC(=O)c1ccn(S(=O)(=O)c2ccc(C)cc2)c1-c1ccccc1` the “activity change, negative = inhibition” value was 6.9% (inactive). For `CCOC(=O)c1c(NC(=S)SC)sc(C(=O)N2CCc3ccccc3C2)c1C`, the “activity change, negative = inhibition” value was -10.4% (inactive). With `CN(C)CCNC(=O)c1ccc(Cl)c2cc3ccccc3nc12` the Potency was 1.78 µM (active). In the case of `O=C(C1CC(=O)N(C2CCCCC2)C1)N1CCN(c2ccccc2)CC1` (centres undefined), the “activity change, negative = inhibition” value is reported as -0.781% (inactive). For `COc1ccc(C(=O)C(OP(=O)(OC)OC)c2ccccc2OC)cc1` (centres undefined), the “activity change, negative = inhibition” value was -25.3% (inactive). For `COc1ccc2c(c1O)-c1cccc3c1[C@@H](C2)N(C)CC3`, the “activity change, negative = inhibition” value was -17.5% (inactive). In the case of `Clc1ccc2nc(-c3ccccc3)nc(C(Cl)Cl)c2c1`, the “outcome” value is reported as “inactive”. In the case of `COc1c(O)ccc2c1CN1CCc3cc4c(cc3C1C2)OCO4` (centres undefined), the Potency is reported as 11.2 µM (active). In the case of `CCc1ccc(C(=O)NNC(=O)C2CCN(c3ncnc4sc(C)c(C)c34)CC2)cc1`, the “outcome” value is reported as “inactive”. In the case of `Cn1nccc1CNC(=O)c1ccnn1C`, the “activity change, negative = inhibition” value is reported as -16.4% (inactive). In the case of `COc1ccc(-c2cc(C(=O)N/N=C/c3cccnc3)c3ccccc3n2)c(OC)c1`, the “activity change, negative = inhibition” value is reported as -10.7% (inactive). In the case of `CCOc1ccc(/C=N/NC(N)=S)cc1`, the Potency is reported as 1 µM (active). In the case of `CCCc1ccc(-c2c(C)sc(NC(=O)c3ccnn3C)c2C#N)cc1`, the Potency is reported as 11.2 µM (active). With `Oc1ccc(/C=N/Nc2ccc(C(F)(F)F)cn2)cc1O` the Potency was 10 µM (active). With `COc1ccc(NS(=O)(=O)c2ccc(N3CCOCC3)c(NC(=O)c3ccccc3Br)c2)cc1` the “activity change, negative = inhibition” value was -12.5% (inactive). For `CN(C)C(=O)CCc1ccc2c3c([nH]c2c1)[C@]1(CCC2CCCC2)[C@@H](C(=O)N2CCOCC2)C[C@H](CC(=O)NCc2ccco2)C(=O)N1CC3`, the “activity change, negative = inhibition” value was 2.15% (inactive). With `O=C(c1cnn2c1NC(=C1CC1)C=C2C(F)F)N1CCc2ccccc2C1` the “outcome” value was “inactive”. With `COCOc1cccc(CN2CCC(C)(Oc3ccc(SC)cc3)C2)c1` (centres undefined) the “activity change, negative = inhibition” value was 22% (inactive). With `CC(=O)N1Cc2cc(C(=O)NCc3cccc(F)c3)nc(-c3cccc(C4=CCCC4)c3)c2[C@H]1CCO` the “activity change, negative = inhibition” value was -22.7% (inactive). With `COc1ccc(NS(=O)(=O)c2ccc3oc(SCC(N)=O)nc3c2)cc1` the Potency was 3.55 µM (active). For `COc1ccc(CN(Cc2ccccc2)C(=O)c2ccc(O)cc2)cc1COc1ccc(NC(C)=O)cc1`, the “outcome” value was “inactive”. With `COc1ccc(NS(=O)(=O)c2ccc(NC(=S)NC(=O)/C=C/c3ccc(C)cc3)cc2)nn1` the “outcome” value was “inactive”. With `CCN(CC)c1ccc(/C=N/Nc2nc(C)cc(C)n2)c(O)c1` the Potency was 2.51 µM (active). For `COc1cc(C=C(OC(C)=O)c2ccc3c(c2)OCO3)cc(OC)c1OC`, the “activity change, negative = inhibition” value was 12.3% (inactive). With `CCOc1ccc(C(=O)NC(C(=O)NCc2ccccn2)C(C)C)cc1` (centres undefined) the “activity change, negative = inhibition” value was -1.03% (inactive). In the case of `CC1(C(=O)NCC2CCOCC2)Cc2c(-c3cccc(C(N)=O)c3)ccnc2O1` (centres undefined), the “activity change, negative = inhibition” value is reported as 5.59% (inactive). In the case of `CCCCCNC(=O)Cc1ccc(OC)cc1`, the “activity change, negative = inhibition” value is reported as -17% (inactive). In the case of `OCCC#Cc1ccc(N2C(c3ccsc3)=Cc3ccc(F)cc3C2c2c[nH]c3ccccc23)cc1` (centres undefined), the “activity change, negative = inhibition” value is reported as 8.59% (inactive). With `Nc1nc(SCc2ccc([N+](=O)[O-])cc2)c2ncn(C3OC(CO)C(O)C3O)c2n1` (centres undefined) the “activity change, negative = inhibition” value was -29.7% (inactive). With `COc1ccc(C(C#N)=C2C=CC(=NO)c3ccccc32)cc1` the “activity change, negative = inhibition” value was -7.3% (inactive). In the case of `Cc1cccc(CNC(=O)c2cnn(-c3nccc(-c4ccccc4F)n3)c2C2CC2)n1`, the “activity change, negative = inhibition” value is reported as -8.11% (inactive). With `Cc1cc(C)nc(N/N=C/c2c(C)oc3ccccc23)n1` the “activity change, negative = inhibition” value was -27.7% (inactive). In the case of `C/C(=N\NC(=O)Cc1ccc(F)cc1)c1ccc(F)cc1`, the “activity change, negative = inhibition” value is reported as -19.4% (inactive). With `CN1CCc2nc(SC(C(=O)O)c3ccccc3)c(C#N)c(-c3cccs3)c2C1` (centres undefined) the “activity change, negative = inhibition” value was -13.5% (inactive). For `COc1cccc(-c2cc(NC(C)=O)c3ncc(-c4cccc(C(C)=O)c4)n3c2)c1`, the “activity change, negative = inhibition” value was 4.33% (inactive). With `Cc1nccc(-c2ccc(-n3c(C)ccc3C)cc2)n1` the “activity change, negative = inhibition” value was -13.9% (inactive). For `CCN(CC)C(=O)C(C)N1c2cccc3cccc(c23)S1(=O)=O` (centres undefined), the “outcome” value was “inactive”. With `CC1=C(C(=O)Nc2ccccc2)SCCO1` the “outcome” value was “inactive”. For `CC(C)(C)CC(C)(C)NCC(O)COCCOc1ccc(Br)cc1` (centres undefined), the Potency was 12.6 µM (active). In the case of `COCc1cccc(-c2csc(C(O)c3ccc(F)cc3)n2)c1` (centres undefined), the Potency is reported as “inactive”.

Source: PubChem BioAssay AID720579 (National Center for Advancing Translational Sciences (NCATS), 2013)
% is scaled to controls: 0 for no effect and ±100 for the full control effect; potency is read from the fitted curve at half-maximal effect.
